Assay results published in PubChem BioAssay (NCATS).
Results filed as inconclusive are left out. Where a call stands in place of a potency, no number is given. Calls of active or inactive are those of the source. Calls come from the whole dose curve; as a rule, active = well fitted inhibition curve with a large enough effect; inconclusive = small, poorly fitted or top-dose-only effect, or effect the other way; inactive = flat fitted curve, though single readings scatter.

These compounds were tested against ATP-dependent 6-phosphofructokinase (Trypanosoma brucei brucei) (UniProt O15648) (assay: qHTS Assay to Find Inhibitors of T. brucei phosphofructokinase: hit validation (AID 492961;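 note: luminescence reports ADP formed as PFK phosphorylates fructose-6-phosphate with ATP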)). Conditions: T. brucei PFK, ADP-Glo luminescence; series mostly up to 51.4 µM.
Chain of ATP-dependent 6-phosphofructokinase (Trypanosoma brucei brucei) (O15648 whole entry, looked up): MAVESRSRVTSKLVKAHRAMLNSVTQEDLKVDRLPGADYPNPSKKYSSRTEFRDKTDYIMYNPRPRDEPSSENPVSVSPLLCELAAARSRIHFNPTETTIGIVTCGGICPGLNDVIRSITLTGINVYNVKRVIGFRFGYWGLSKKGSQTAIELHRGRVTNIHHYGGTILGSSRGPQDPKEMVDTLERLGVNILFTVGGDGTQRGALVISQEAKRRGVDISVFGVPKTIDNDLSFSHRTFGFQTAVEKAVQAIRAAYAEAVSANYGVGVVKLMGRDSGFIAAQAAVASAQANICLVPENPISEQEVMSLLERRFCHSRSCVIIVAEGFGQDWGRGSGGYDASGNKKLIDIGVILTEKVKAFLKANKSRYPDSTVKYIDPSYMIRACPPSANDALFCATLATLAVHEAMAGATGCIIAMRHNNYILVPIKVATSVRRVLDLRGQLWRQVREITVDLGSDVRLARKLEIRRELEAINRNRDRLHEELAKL
Description: NIH Molecular Libraries Probe Production Network [MLPCN] NIH Chemical Genomics Center [NCGC] Grant: 1 R03 MH092153-01 PI Name: Malcolm Walkinshaw, University of Edinburgh NCGC Assay Overview: Various species of the protozoan family Trypanosomatidae are responsible for a range of serious human diseases in tropical and subtropical areas of the world. […] Many of the disorders caused by trypanosomatids are fatal if left untreated, but most currently used drugs are inefficient and toxic. […] Oxidative metabolism involving the mitochondrial tricarboxylic acid cycle and oxidative phosphorylation are repressed in these parasites, and recent RNA interference (RNAi) experiments have shown that even partial depletion of certain individual glycolytic enzymes can lead to the death of cultured parasites. One such glycolytic enzyme, phosphofructokinase (PFK), catalyzes the formation of fructose-1,6-bisphosphate (F1,6BP) and ADP from fructose-6-phosphate (F6P) and ATP, and in many metabolic circumstances makes an important contribution to the control of flux through the glycolytic pathway. As a specific glycolytic target, PFK is particularly attractive as it catalyzes the first irreversible step in glycolysis, and structural and kinetic studies have shown very substantial and essential differences from corresponding host enzymes, allowing for the discovery of parasite-selective inhibitors. The goal of this screen is to find small-molecule inhibitors of T. brucei PFK using a biochemical assay that measures PFK activity as a function of ADP production. A luminescence-based assay for T. brucei PFK activity has been developed which uses luciferase to detect production of ADP. Traditional luciferase-based nucleotide detection reagents rely on ATP production as a direct substrate for the luciferase reaction; however, PFK catalyzes the transfer of a phosphate from ATP to F6P, resulting in the net depletion of ATP. To directly measure the ADP product of the PFK reaction, we used the ADP-Glo detection kit (Promega), which utilizes two separate reactions to 1) deplete all remaining uncatalyzed ATP and 2) convert all remaining ADP to ATP, which is then detected through a traditional luciferase-coupled reaction. Compounds were screened as a concentration-titration series that ranged from 57 uM to 0.7 nM.
NCGC Assay Protocol Summary: Substrate buffer was dispensed into white, solid 1536-well plates at 3uL/well in 0.1M triethanolamine (TEA) buffer, pH 8.0, containing final concentrations of 5 mM MgCl2, 0.01% Tween20, 0.5 mM fructose-6-phosphate (F6P) and 0.1mM ATP. Then, 23 nL of compounds or DMSO were delivered to each well using a pin tool. One uL T. brucei PFK (0.1M TEA, 0.01% Tween20, 0.1% bovine serum albumin (BSA) and 1.25nM PFK, final concentrations) was then dispensed, and plates were incubated at room temperature for 45 min. The luminescent detection reagent, ADP-Glo (Promega), was then added in two steps: the first reagent, ADP-Glo (which converts remaining uncatalyzed ATP), was added at 2.5uL/well and incubated for ten minutes at room temperature, and the second component, Kinase Detection reagent (which converts ADP to ATP as a substrate for luciferase-based luminescence), was added immediately after at 5uL/well, followed by one final ten minute room temperature incubation. The plates were measured on a ViewLux plate reader for luminescent signal using a clear filter with a one second exposure. The %Activity was determined from the corrected luminescence values. As no specific T. brucei PFK inhibitors have been identified in the literature, 1x (1.25nM) and 0x PFK enzyme controls (untreated) were included to normalize %Activity of identified inhibitors; 0x enzyme values corresponded to 100%Activity (full inhibition), while 1x PFK enzyme values were used to normalize 0%Activity (no inhibition). Concentration-response curves were fitted to the signals arising from the resulting luminescence. […]
With `CCN(CC)CCOc1ccccc1OC` the Potency was “inactive”. For `O=C(c1cc2ccccc2o1)N1CCN(Cc2ccccc2)CC1`, the Potency was “inactive”. In the case of `CN1c2c(nc(N)[nH]c2=O)NCC1CNc1ccc(C(=O)NC(CCC(=O)O)C(=O)O)cc1` (stereo not given), the Potency is reported as “inactive”. In the case of `O=C(O)/C=C/c1ccccc1`, the Potency is reported as “inactive”. For `CC(C)CCCC(C)NC(C)C` (stereo not given), the Potency was “inactive”. In the case of `CC[C@H]1OC(=O)[C@H](C)[C@@H](O[C@H]2C[C@@](C)(OC)[C@@H](O)[C@H](C)O2)[C@H](C)[C@@H](O[C@@H]2O[C@H](C)C[C@H](N(C)C)[C@H]2O)[C@](C)(O)C[C@@H](C)CN(C)[C@H](C)[C@@H](O)[C@]1(C)O`, the Potency is reported as “inactive”. In the case of `Cc1ncc(C[n+]2csc(CCO)c2C)c(N)n1`, the Potency is reported as “inactive”. With `O=C(O)CCC/C=C\C[C@@H]1[C@@H](/C=C/[C@@H](O)COc2cccc(C(F)(F)F)c2)[C@H](O)C[C@@H]1O` the Potency was “inactive”. `C#C[C@]1(O)CC[C@@H]2[C@H]3CCC4=CC(=O)CC[C@H]4[C@H]3C(=C)C[C@@]21CC` was tested, and the Potency was “inactive”. For `CCCCO`, the Potency was “inactive”. In the case of `CCCOc1cc(N)ccc1C(=O)OCCN(CC)CC`, the Potency is reported as “inactive”. In the case of `O=C(O)Cc1nn(Cc2ccc(Br)cc2F)c(=O)c2ccccc12`, the Potency is reported as “inactive”. In the case of `Nc1ncnc2c1ncn2CCOCP(=O)(O)O`, the Potency is reported as “inactive”. For `CC(=O)Nc1ccc(NC(=S)NC(=O)c2ccc(C(C)(C)C)cc2)cc1`, the Potency was “inactive”. For `S=C=Nc1ccc(N=C=S)cc1`, the Potency was “inactive”. In the case of `CCC(O)c1ccccc1` (stereo not given), the Potency is reported as “inactive”. `NC(=O)[C@H]1O[C@@H](O)[C@H](O)[C@@H](O)[C@@H]1O` was tested, and the Potency was “inactive”. With `Cc1nc(NS(=O)(=O)c2ccc(N)cc2)nc(C)c1Br` the Potency was “inactive”. With `O=C1c2ccccc2C(=O)c2c1ccc(O)c2O` the Potency was “inactive”. `CC(C)(CO)[C@@H](O)C(=O)NCCC(=O)NCCSSCCNC(=O)CCNC(=O)[C@H](O)C(C)(C)CO` was tested, and the Potency was “inactive”. For `CC(CNC(=O)c1cccnc1)NC(=O)c1cccnc1` (stereo not given), the Potency was “inactive”. In the case of `O=P(O)(O)OC[C@H](O)CO`, the Potency is reported as “inactive”. In the case of `CC(C)c1nc(N(C)S(C)(=O)=O)nc(-c2ccc(F)cc2)c1/C=C/C(O)CC(O)CC(=O)O` (stereo not given), the Potency is reported as “inactive”. `Cc1ncc(C[n+]2csc(CCOP(=O)(O)OP(=O)(O)O)c2C)c(N)n1` was tested, and the Potency was “inactive”. In the case of `Cc1cc(C)c(NC(=O)C[C@H](CC(=O)O)c2cccc3ccccc23)c(C(=O)N2CCC3(CCCC3)CC2)c1`, the Potency is reported as “inactive”. With `O=C(NNCNNC(=O)c1ccncc1)c1ccncc1` the Potency was “inactive”. With `O=C1CCC(=O)N1CO` the Potency was “inactive”. With `CC1CCCCN1CCCOC(=O)c1ccccc1` (stereo not given) the Potency was “inactive”. With `OCC1(CO)COC(C(Cl)(Cl)Cl)OC1` the Potency was “inactive”. With `CCN(CC)CCC(=O)N1c2ccccc2Sc2ccc(C(F)(F)F)cc21` the Potency was “inactive”. In the case of `Cc1ccc(C(C)(C)c2ccc(C)cc2)cc1`, the Potency is reported as “inactive”. In the case of `Cc1cc(C(=O)NCCc2ccc(S(=O)(=O)NC(=O)NN3CCCCCC3)cc2)no1`, the Potency is reported as “inactive”. With `OCc1ccccc1` the Potency was “inactive”. In the case of `CN1C(=O)OC(C)(C)C1=O`, the Potency is reported as “inactive”. `COC(=O)c1ccccc1O` was tested, and the Potency was “inactive”. In the case of `CN(C)C=Nc1c(I)cc(I)c(CCC(=O)O)c1I`, the Potency is reported as “inactive”. For `CN(C)CCOc1ccc(/C(=C(/CCCl)c2ccccc2)c2ccccc2)cc1`, the Potency was “inactive”. `CS(=O)(=O)c1ccc([C@@H](O)[C@@H](COC(=O)CN)NC(=O)C(Cl)Cl)cc1` was tested, and the Potency was “inactive”. In the case of `C=C1C(CCl)(CCl)C2(Cl)C(Cl)C(Cl)C1(Cl)C2(Cl)Cl` (stereo not given), the Potency is reported as “inactive”. `[O]=[Bi][O]C(=O)[O][Bi]=[O]` was tested, and the Potency was “inactive”.
